Test results: PubChem BioAssay (NCATS)
Where “and” joins values, the source holds several entries; their conditions need not be identical. Equal values may be shown once. Inconclusive results are not listed. Calls of active or inactive are those of the source. Unless noted, calls come from the whole dose curve; as a rule, active = well fitted curve in the direction sought with a large enough effect; inconclusive = small, poorly fitted or top-dose-only effect, or another doubt; inactive = no such curve, though single readings can be large; an effect the other way counts as inactive or inconclusive.

Columns and labels:
[1] = target: Alpha-galactosidase A (Homo sapiens) (UniProt P06280); test: Counterscreen for Glucocerebrosidase Inhibitors: qHTS Assay for Human alpha-Galactosidase at pH 4.5 (AID 992); note: 0% is about no effect
Sequence of Alpha-galactosidase A (Homo sapiens) (P06280 whole entry, looked up): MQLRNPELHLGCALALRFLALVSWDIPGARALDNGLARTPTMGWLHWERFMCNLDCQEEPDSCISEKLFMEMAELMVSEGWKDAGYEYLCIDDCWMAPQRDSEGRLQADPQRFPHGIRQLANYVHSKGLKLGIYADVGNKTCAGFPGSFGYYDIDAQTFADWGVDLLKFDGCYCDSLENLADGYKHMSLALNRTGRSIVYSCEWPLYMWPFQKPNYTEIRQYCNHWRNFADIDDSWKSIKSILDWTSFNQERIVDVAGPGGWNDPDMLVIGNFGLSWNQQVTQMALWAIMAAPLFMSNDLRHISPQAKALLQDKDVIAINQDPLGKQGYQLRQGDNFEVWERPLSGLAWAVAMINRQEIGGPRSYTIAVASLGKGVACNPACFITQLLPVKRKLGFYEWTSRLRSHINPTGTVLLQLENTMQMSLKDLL
In short: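 Each compound is preincubated briefly with 2 nM enzyme before substrate addition (80 uM); plates then sit 20 min at ambient temperature, are quenched with 1M NaOH/1M glycine, and read fluorometrically.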

[2] = target: alpha-glucosidase (Oryza sativa, rice) (UniProt Q653V4); test: Counterscreen for Glucocerebrosidase Inhibitors: qHTS Assay for Rice alpha-Glucosidase at pH 5.0 (AID 997);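 note: 0% = full activity with enzyme and -100% = basal without enzyme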
In short: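 Endpoint fluorogenic assay at pH 5.0: compounds (0.7 nM to 77 uM) titrated against 4 nM rice enzyme and 400 uM 4-MU-alpha-glucoside for 20 min at room temperature; NaOH/glycine stop, read ex 365/em 440 nm, Hill-fitted AC50.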

[3] = Validation of Assay for Modulators of Lamin A Splicing (AID 1459; active = well fitted curve in the direction sought with a large enough effect in the signal ratio; the % refers to the signal ratio;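 note: cells exposed to compound for two days before reading; 0% is about no effect; ratio rise marks activators and ratio drop marks inhibitors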)
In short: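 S3 HeLa stably expressing lamin A-EGFP splicing minigene and DsRed2, 600 cells/well in Opti-MEM with 2% FBS, treated 48 h at 37C; laser-scanning cytometry gives GFP/RFP total intensity ratio; ancitabine positive control, 0.5% DMSO vehicle.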

[4] = qHTS Assay for Lipid Storage Modulators (AID 1519; calls by dose curve; for activity change, negative = inhibition: % is set by controls: 0 for no effect and ±100 for the full control effect); conditions: Drosophila S3 cells, BODIPY lipid droplet/cell ratio, laser cytometry, cells loaded with oleic acid
In short: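 Cells seeded at 5,000 per well were treated with compounds over a concentration series and loaded with oleic acid (400 uM, as added). Lipid droplet fluorescence (488 nm excitation, 500-530 nm channel) was read by laser-scanning cytometry and normalized to 20 uM Triacsin C.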

[5] = target: DNA repair nuclease/redox regulator APEX1 (Homo sapiens) (UniProt P27695); test: qHTS Validation Assay for Inhibitors of the Human Apurinic/apyrimidinic Endonuclease 1 (APE1) (AID 1705;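 note: TAMRA fluorescence gain over two minutes as APE1 cuts a quenched THF abasic duplex; % is set by controls: 0 for no effect and ±100 for the full control effect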)
Sequence of DNA repair nuclease/redox regulator APEX1 (Homo sapiens) (P27695 whole entry, looked up): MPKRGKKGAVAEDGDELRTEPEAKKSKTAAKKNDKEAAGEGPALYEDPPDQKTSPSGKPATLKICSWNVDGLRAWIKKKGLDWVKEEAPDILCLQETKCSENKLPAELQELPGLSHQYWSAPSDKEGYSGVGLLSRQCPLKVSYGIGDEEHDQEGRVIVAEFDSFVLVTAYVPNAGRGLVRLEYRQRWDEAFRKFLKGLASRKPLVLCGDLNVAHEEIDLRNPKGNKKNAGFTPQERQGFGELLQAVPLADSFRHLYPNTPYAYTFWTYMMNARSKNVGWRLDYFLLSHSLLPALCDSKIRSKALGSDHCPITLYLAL
In short: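 Fluorogenic double-stranded THF abasic-site substrate (5'-TAMRA/3'-BHQ-2), 50 nM final. Enzyme preincubated with compound 15 min at room temperature, then substrate added. Kinetic fluorescence (ex 525/em 598 nm) read three times at 60 s intervals; activity taken as third-minus-first read difference.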

[6] = Counterscreen for APE1 Inhibitors: Fluorescent Dye Displacement Validation Assay (AID 1707);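 note: plate controls were ThO with dsDNA and no compound for no effect and ThO without dsDNA for full effect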
In short: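 Loss of Thiazole Orange fluorescence marks promiscuous DNA binders. The dye (250 nM) is mixed with 50 nM abasic-site dsDNA in pH7.5 Tris buffer containing MgCl2, then compounds are added and emission is read once.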

[7] = target: Endonuclease 4 (Escherichia coli (strain K12)) (UniProt P0A6C1); test: Counterscreen for APE1 Inhibitors: qHTS Validation Assay for Inhibitors of Endonuclease IV (AID 1708); note: % is set by controls: 0 for no effect and ±100 for the full control effect
In short: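 The reaction buffer contained 50 mM Tris-HCl pH 7.5, 50 mM NaCl, 2 mM MgCl2, 1 mM DTT and 0.01% Tween-20. Incision of a 50 nM fluorophore/quencher THF substrate by 2 nM enzyme was measured kinetically.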

[8] = qHTS for differential inhibitors of proliferation of Plasmodium falciparum line 7G8 (AID 1815);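 note: parasite growth measured after three days of incubation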; note: potency is the fitted concentration of half-maximal effect;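 for activity change, negative = inhibition: plate controls were vehicle wells for no effect and reference inhibitor wells for full effect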
[9] = qHTS for differential inhibitors of proliferation of Plasmodium falciparum line GB4 (AID 1816); conditions: Potency: Plasmodium falciparum GB4 proliferation inhibition;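 note: parasite growth measured after 72 h incubation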; note: potency is the fitted concentration of half-maximal effect;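 for activity change, negative = inhibition: 0% = vehicle DMSO and -100% = reference inhibitor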
[10] = qHTS for differential inhibitors of proliferation of Plasmodium falciparum line D10 (AID 1877);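 note: parasites grown with compound for 72 h before DNA staining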; note: potency is the fitted concentration of half-maximal effect;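 for activity change, negative = inhibition: plate controls were vehicle wells for no effect and reference inhibitor wells for full effect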
[11] = qHTS for differential inhibitors of proliferation of Plasmodium falciparum line HB3 (AID 1886); conditions: Potency: Plasmodium falciparum HB3 proliferation inhibition;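 note: parasites grown with compound for 72 h before SYBR Green readout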; note: potency is the fitted concentration of half-maximal effect;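 for activity change, negative = inhibition: plate controls were vehicle for no effect and reference inhibitor for full effect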
[12] = target: Ferritin light chain (Equus caballus) (UniProt P02791); test: qHTS Validation Assay for Identification of Novel General Anesthetics (AID 2323); note: % is set by controls: 0 for no effect and ±100 for the full control effect
Sequence of Ferritin light chain (Equus caballus) (P02791 2-175 limits assumed): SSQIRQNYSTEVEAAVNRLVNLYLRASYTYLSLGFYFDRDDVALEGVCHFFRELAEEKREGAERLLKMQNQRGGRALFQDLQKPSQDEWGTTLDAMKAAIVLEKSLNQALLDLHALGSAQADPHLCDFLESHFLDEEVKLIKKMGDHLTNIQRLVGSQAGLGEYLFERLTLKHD
In short: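 Horse-spleen apoferritin (10 uM) in PBS with 50% saturated 1-aminoanthracene; compounds pin-transferred, 10 min at room temperature. Fluorescence read at 380/535 nm, normalized to free 1-AMA and 1-AMA/apoferritin values; four-parameter Hill fit.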

[13] = qHTS for differential inhibitors of proliferation of Plasmodium falciparum line 3D7 (AID 1876); note: potency is the fitted concentration of half-maximal effect
[14] = qHTS for differential inhibitors of proliferation of Plasmodium falciparum line W2 (AID 1883); conditions: Potency: Plasmodium falciparum W2 proliferation inhibition;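 note: parasites grown with compound for 72 h before lysis and staining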; note: potency is the fitted concentration of half-maximal effect;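 for activity change, negative = inhibition: 0% = vehicle wells and -100% = control inhibitor wells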
[15] = qHTS Assay for Modulators of Human Peripheral Myelin Protein 22 (PMP22) Expression/Activity (AID 1967; active = well fitted curve in the direction sought with a large enough effect in the signal ratio; the % refers to the signal ratio;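 note: 0% = untreated cells and 100% end not stated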)
In short: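 Mouse MSC80 Schwann cells carrying Pmp22 promoter–green click beetle luciferase plus EF-alpha–red luciferase control, dosed 24 h at 37 °C. Dual-filter luminescence, overlap-corrected; %Activity from green/red ratio normalised to untreated cells, concentration-response curves fitted.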

[16] = measured here: cell count channel max response
[17] = measured here: lipid channel max response

Cc1oncc1C(=O)Nc1ccc(C(F)(F)F)cc1
-15.6% and 18.5% and -28.2%: max response [4, 17]
inactive: outcome [1] | outcome [2] | outcome [3] | activity change, negative = inhibition ([4]; at 25.7 µM (top of the series)) 0.243% | activity change, negative = inhibition ([4]; at 57.5 µM (top of the series)) 13.4% and -0.067% | outcome [5] | outcome [6] | outcome [7] | Potency [8] | Potency [9] | Potency [10] | Potency [11] | outcome [12]
-14.5% and 1.19% and -29.1%: max response [4, 16]

CCOC(=O)N1CCC(=C2c3ccc(Cl)cc3CCc3cccnc32)CC1
11.7%: max response [4, 17]
1.57%: max response [4, 16]
active: Potency [8] 2.24 µM | Potency [9] 10 µM | Potency [13] 12.6 µM | Potency [10] 10 µM | Potency [14] 5.01 µM | Potency [11] 10 µM
inactive: outcome [1] | outcome [2] | activity change, negative = inhibition ([4]; at 57.5 µM (top of the series)) 3.85% | outcome [5] | outcome [6] | outcome [7] | outcome [12]

Clc1cccc(Cl)c1NC1=NCCN1
inactive: outcome [1] | outcome [2] | activity change, negative = inhibition ([4]; at 25.7 µM (top of the series)) -3.52% | activity change, negative = inhibition ([4]; at 57.5 µM (top of the series)) 4.4% and 1.2% | outcome [5] | outcome [6] | outcome [7] | Potency [8] | Potency [13] | Potency [10] | Potency [11] | outcome [12]
-1.31% and -6% and -15.4%: max response [4, 17]
3.68% and -5.77% and -17.1%: max response [4, 16]

N=c1nc(N2CCCCC2)cc(N)n1O
inactive: outcome [1] | outcome [2] | outcome [3] | activity change, negative = inhibition ([4]; at 25.7 µM (top of the series)) 0.0649% | activity change, negative = inhibition ([4]; at 57.5 µM (top of the series)) 3.81% and 8.57% | outcome [5] | outcome [6] | outcome [7] | Potency [8] | Potency [9] | Potency [13] | Potency [10] | Potency [14] | Potency [11] | outcome [15] | outcome [12]
-1.22% and 19% and 16.9%: max response [4, 16]
1.34% and 23.5% and 29.3%: max response [4, 17]

CN1CCN(CCCN2c3ccccc3Sc3ccc(C(F)(F)F)cc32)CC1
active: Potency [8] 3.98 µM | Potency [9] 4.47 µM | Potency [13] 7.08 µM | Potency [10] 11.2 µM | Potency [14] 4.47 µM | Potency [11] 7.94 µM
-20.9% and 29.4%: max response [4, 17]
-17.1% and 19.1%: max response [4, 16]
inactive: outcome [1] | outcome [2] | activity change, negative = inhibition ([4]; at 25.7 µM (top of the series)) -6.05% | activity change, negative = inhibition ([4]; at 57.5 µM (top of the series)) 7.35% | outcome [5] | outcome [6] | outcome [12]

N#Cc1ccc(C(c2ccc(C#N)cc2)n2cncn2)cc1
-19.8%: max response [4, 16]
-18.7%: max response [4, 17]
inactive: activity change, negative = inhibition ([4]; at 25.7 µM (top of the series)) 0.817%

NCCc1ccc(O)c(O)c1
7.38% and 3.94% and -27.9%: max response [4, 16]
20.7% and 9.74% and -24.3%: max response [4, 17]
inactive: outcome [1] | outcome [2] | outcome [3] | activity change, negative = inhibition ([4]; at 57.5 µM (top of the series)) 6.86% and 6.19% and 1.49% | outcome [5] | outcome [6] | outcome [7] | outcome [12]
active: Potency [14] 10 µM
